Test results: ChEMBL document CHEMBL4808148, “HDAC6 screening dataset using tau-based substrate in an enzymatic assay yields selective inhibitors and activators” (2021)
The whole screen tested about 5,600 compounds, of which about 390 (7%) showed an effect of 50% or more. The sample holds strong results, similar compounds and a random draw of the others, so the mix is not that of the screen.

How the values were obtained:
[1] = target: T1, Protein deacetylase HDAC6 (Homo sapiens) (UniProt Q9UBN7); conditions: at 10 µM
T1 sequence (whole entry): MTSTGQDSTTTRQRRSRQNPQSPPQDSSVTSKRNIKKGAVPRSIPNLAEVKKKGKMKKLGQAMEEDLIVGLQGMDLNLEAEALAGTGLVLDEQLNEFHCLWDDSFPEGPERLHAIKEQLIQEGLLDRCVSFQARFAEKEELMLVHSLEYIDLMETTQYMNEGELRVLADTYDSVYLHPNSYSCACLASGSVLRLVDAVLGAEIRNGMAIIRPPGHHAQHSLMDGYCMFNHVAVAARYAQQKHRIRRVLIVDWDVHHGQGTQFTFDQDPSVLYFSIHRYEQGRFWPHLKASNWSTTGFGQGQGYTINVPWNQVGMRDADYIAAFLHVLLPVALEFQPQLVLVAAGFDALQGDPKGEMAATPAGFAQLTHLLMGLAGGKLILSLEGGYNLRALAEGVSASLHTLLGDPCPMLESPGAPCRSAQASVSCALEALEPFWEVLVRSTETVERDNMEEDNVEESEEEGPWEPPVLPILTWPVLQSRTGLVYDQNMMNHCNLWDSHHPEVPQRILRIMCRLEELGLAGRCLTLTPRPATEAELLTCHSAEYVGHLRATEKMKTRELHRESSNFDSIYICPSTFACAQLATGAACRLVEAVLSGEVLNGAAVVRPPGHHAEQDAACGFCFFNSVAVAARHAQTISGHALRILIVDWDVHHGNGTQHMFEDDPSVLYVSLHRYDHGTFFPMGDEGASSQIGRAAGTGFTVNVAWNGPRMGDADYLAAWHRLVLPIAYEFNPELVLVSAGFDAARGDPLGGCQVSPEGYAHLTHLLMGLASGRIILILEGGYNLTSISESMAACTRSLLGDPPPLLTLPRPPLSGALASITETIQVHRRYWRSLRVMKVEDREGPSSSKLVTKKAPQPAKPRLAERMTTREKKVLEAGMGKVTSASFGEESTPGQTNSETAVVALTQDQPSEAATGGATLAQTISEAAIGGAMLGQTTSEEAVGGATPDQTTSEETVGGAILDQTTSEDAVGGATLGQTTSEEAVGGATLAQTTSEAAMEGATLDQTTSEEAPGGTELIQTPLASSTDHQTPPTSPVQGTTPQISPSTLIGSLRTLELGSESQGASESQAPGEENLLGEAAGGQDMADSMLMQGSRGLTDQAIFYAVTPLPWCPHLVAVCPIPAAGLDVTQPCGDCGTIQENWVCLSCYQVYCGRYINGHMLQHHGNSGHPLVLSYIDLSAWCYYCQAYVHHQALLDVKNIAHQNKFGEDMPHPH

[2] = target: Protein deacetylase HDAC6 (Homo sapiens) (UniProt Q9UBN7); conditions: at 10 µM; remark: listed apart in the source

| Compound | inhibition [1] [%] | inhibition [2] [%] |
| --- | --- | --- |
| OCCN1CCN(CCCN2c3ccccc3Sc3ccc(C(F)(F)F)cc32)CC1 | 86.6 |  |
| CC(C)c1cc(C(C)C)c(-c2csc(N(CCN(C)C)Cc3cccnc3)n2)c(C(C)C)c1 | 1.94 |  |
| CSCC[C@H](NC(=O)[C@H](Cc1ccccc1)NC(=O)CNC(=O)CNC(=O)[C@@H](N)Cc1ccc(O)cc1)C(=O)O | -7.67 |  |
| O=c1[nH]c2ccccc2c(=O)n1CCCN1CCN(c2ccccc2)CC1 | 8.65 |  |
| Cc1oc(=O)oc1COC(=O)C1=C([C@H]2CCCO2)S[C@@H]2[C@@H]([C@@H](C)O)C(=O)N12 | 31.1 |  |
| CCOc1cc2ncc(C#N)c(Nc3ccc(F)c(Cl)c3)c2cc1NC(=O)/C=C/CN(C)C | 36.7 |  |
| Brc1cc2c(cc1[C@@H]1Nc3ccccc3[C@@H]3C=CC[C@@H]31)OCO2.Brc1cc2c(cc1[C@H]1Nc3ccccc3[C@H]3C=CC[C@H]31)OCO2 | 2.38 |  |
| Cc1cc(Nc2ncnc3ccc(-c4ccc(CNCCS(C)(=O)=O)o4)cc23)ccc1Oc1ccn2ncnc2c1 | 2.93 |  |
| NC(=O)c1nc(Nc2ccccc2)sc1NC(=O)C1CCCCC1 | 11.1 |  |
| CC(C)C(=O)SCCCCC[C@H](NC(=O)OC(C)(C)C)C(=O)NC12CC3CC(CC(C3)C1)C2 | 52 |  |
| O=C(N[C@H]1CN2CCC1CC2)c1c[nH]c2ccsc2c1=O | 10.3 |  |
| COC(=O)N[C@@H](C)CNc1nccc(-c2cn(C(C)C)nc2-c2cc(Cl)cc(NS(C)(=O)=O)c2F)n1 | -2.53 |  |
| O=C(Nc1cc(C(F)(F)F)cc(C(F)(F)F)c1)Nc1c(Br)cc(Br)cc1-c1nnn[nH]1 | 0.45 |  |
| Cc1c[nH]c2ncnc(N3CCC(CN)(C(=O)Nc4cccc(OC(=O)N(C)C)c4)CC3)c12 | 25.2 |  |
| CC1(C)[C@H]2CC[C@@]1(C)[C@H](O)[C@@H]2O (racemic) | 31.2 |  |
| NCCCC[C@H](N)C(=O)O | -8.14 |  |
| CCN1CCN(Cc2ccc(C(=O)Nc3ccc(C)c(Oc4ccc5c(c4)CC(=O)N5)c3)cc2C(F)(F)F)CC1 | 42.8 |  |
| CCOC(=O)[C@@H](C)Oc1ccc(Oc2nc3ccc(Cl)cc3o2)cc1 | 14.5 |  |
| C=C1C(=O)O[C@@H]2[C@H]3C(C)=CC[C@@]34O[C@@]4(C)CC[C@@H]12 | 51 |  |

| Compound | inhibition [1] [%] | inhibition [2] [%] |
| --- | --- | --- |
| CN1c2ccccc2C(NCCCCCCC(=O)O)c2ccc(Cl)cc2S1(=O)=O (configuration not stated) | 64.5 |  |
| CCCOC(=O)c1ccccc1 | 8.38 |  |
| CCc1ccc(C2=CC(C)(C)Sc3ccc(C#Cc4ccc(C(=O)O)cc4)cc32)cc1 | 63 |  |
| Cn1nnc(-c2ccc(-c3ccc(N4C[C@H](COP(=O)(O)O)OC4=O)cc3F)cn2)n1 | -2.24 |  |
| C[C@H](Oc1cc(-c2cnn(C3CCNCC3)c2)cnc1N)c1c(Cl)ccc(F)c1Cl | -7.32 |  |
| CC(C)(C)c1cc(C(C)(C)C)c2c(c1)C(O)(C(F)(F)F)C(=O)O2 (racemic) | -6.8 |  |
| CCN(CC)CCCCC(NC(=O)c1ccc([N+](=O)[O-])cc1)c1ccccc1 (configuration not stated) | -1.83 |  |
| O=C(Nc1ccccc1C(=O)Nc1ccc(CCO)cc1)c1ccc([N+](=O)[O-])cc1 | 78.3 |  |
| C[C@@H]1CC2C3CCC4=CC(=O)C=C[C@]4(C)[C@@]3(F)[C@@H](O)C[C@]2(C)[C@H]1C(=O)CO (some centres not stated) | 6.55 |  |
| Cc1cc(C)c(NC(=O)N(Cc2ccc3c(c2)Cc2ccccc2-3)C2CCCCCC2)c(C)c1 | 0.9 |  |
| MERBROMIN, CHEMBL3833381 |  | 65.3 |
| Cc1cccc(C)c1NC(=O)CN1CCCCCC1 | 16.5 |  |
| O=C(O[C@@H]1Cc2c(O)cc(O)cc2O[C@@H]1c1cc(O)c(O)c(O)c1)c1cc(O)c(O)c(O)c1 | 11.9 |  |
| CC(C)COC(=O)c1ccc(N)cc1 | 82.8 |  |
| CCOc1cc(/C=C2/C(=O)N(c3ccccc3)N=C2C)cc(Cl)c1OCC(=O)OC | 101 |  |
| CCOc1ccc(/C=C2\NCCc3cc(OCC)c(OCC)cc32)cc1OCC | 7.94 |  |
| CC(=O)NCCNc1cc(Cl)nn2c(-c3cccc(S(=O)(=O)N(C)C)c3)c(C)nc12 | 15.6 |  |
| Oc1ccccc1 | 7.92 |  |
| Fc1ccccc1CNCc1ccc(-c2ccnc3[nH]ccc23)cc1 | 44.7 |  |

| Compound | inhibition [1] [%] | inhibition [2] [%] |
| --- | --- | --- |
| Cc1ncc([N+](=O)[O-])n1CC(O)CN1CCOCC1 (configuration not stated) | -5.36 |  |
| COc1cc(O)cc([C@@H]2CC(=O)c3c(O)cc(O[C@@H]4O[C@H](CO)[C@@H](O)[C@H](O)[C@H]4O[C@@H]4O[C@@H](C)[C@H](O)[C@@H](O)[C@H]4O)cc3O2)c1 | 5.67 |  |
| CCCCCCCCCCCCC/C=C/[C@@H](O)[C@@H](N)COP(=O)([O-])OCC[N+](C)(C)C | 23.4 |  |
| OC(CNc1ccccc1)Cn1c2ccc(Br)cc2c2cc(Br)ccc21 (configuration not stated) | -9.16 |  |
| C[C@H](CCC(=O)O)[C@H]1CC[C@H]2[C@@H]3CC[C@@H]4C[C@H](O)CC[C@]4(C)[C@H]3CC[C@]12C | -5.26 |  |
| C[C@H](CCC(=O)O)[C@H]1CC[C@H]2[C@@H]3C(=O)C[C@@H]4CC(=O)CC[C@]4(C)[C@H]3CC(=O)[C@]12C | -6.77 |  |
| NC(=S)N/N=C/c1ccncc1 | 22.9 |  |
| CCc1noc(C)c1-c1[nH]c2ccccc2c1C(O)CN(C)C (configuration not stated) | 3.93 |  |
| NC(=S)N/N=C/c1coc2ccccc2c1=O | 54.7 |  |
| CC(C)OC(=O)CNC(=O)[C@H](CS)NC(=O)CC[C@H](N)C(=O)O | 45.1 |  |
| COc1cc(C(=O)c2c(C)oc3c(O)c(OC)ccc23)cc(OC)c1OC | 31.9 |  |
| CCOC(=O)[C@H](Cc1ccc([N+](=O)[O-])cc1)NC(=O)c1ccccc1 | 14.4 |  |
| NS(=O)(=O)c1ccc2c(c1)C1C=CCC1C(c1ccc(Br)cc1)N2 (configuration not stated) | 8.71 |  |
| CC(C)C(=O)OCC(=O)[C@@]12O[C@H](C3CCCCC3)O[C@@H]1C[C@H]1[C@@H]3CCC4=CC(=O)C=C[C@]4(C)[C@H]3[C@@H](O)C[C@@]12C | 7.25 |  |
| COc1ccccc1OC(=O)CNC(=O)Cc1ccc(C(=O)c2ccc(C)cc2)n1C | 27.4 |  |
| CCOCOC[C@H](C[C@H](C)C(=O)NO)NC(=O)c1ccc(Oc2ccccc2)cc1 | 25.9 |  |
| COc1ccc(N2CCOCC2)c2sc(NC(=O)N3CCC(C)(O)CC3)nc12 | 2.18 |  |
| N[C@@H](CSCCCO)C(=O)O | 24.6 |  |
| O=C1c2cccc(O)c2C(=O)c2c(O)cc(CO)cc21 | 53.1 |  |
